Test results published in PubChem BioAssay AID1159580 (chemical genetic matrix, 2015).
Out of some 5,500 compounds screened, about 2,000 (36%) were called active. Another 18% or so got no clear call; they are omitted. Rule as the data show it: active = normalized growth mostly below about 0.91 (no sharp cut-off); inconclusive = no clear call, values can overlap the other calls; inactive = mostly above about 0.92. The list shows a part of the results.

Experiment: chemical genetic growth profiling, strain panel (AID 1159580);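 also: tested at 20 µM; growth read once vehicle control cultures reached saturation at 30 °C; 1 = growth at the plate median or of vehicle wells; lower values mean less growth of the strain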
Conditions: S. cerevisiae deletion strains, growth OD
[1] = locus YAR019C, strain CDC15, stronger effect = lower value
[2] = locus YBL105C, strain PKC1, stronger effect = lower value
[3] = locus YBR135W, strain CKS1, stronger effect = lower value
[4] = locus YBR136W, strain MEC1, stronger effect = lower value
[5] = locus YBR160W, strain CDC28, stronger effect = lower value
[6] = locus YDL017W, strain CDC7, stronger effect = lower value
[7] = locus YDL028C, strain MPS1, stronger effect = lower value
[8] = locus YDL101C, strain DUN1, stronger effect = lower value
[9] = locus YDL108W, strain KIN28, stronger effect = lower value
[10] = locus YDL132W, strain cdc53, stronger effect = lower value
[11] = locus YDL214C, strain PRR2, stronger effect = lower value
[12] = locus YDR052C, strain DBF4, stronger effect = lower value
[13] = locus YDR054C, strain cdc34, stronger effect = lower value
[14] = locus YDR226W, strain ADK1, stronger effect = lower value
[15] = locus YDR477W, strain SNF1, stronger effect = lower value
[16] = locus YER123W, strain YCK3, stronger effect = lower value
[17] = locus YER133W, strain GLC7, stronger effect = lower value
[18] = locus YFL009W, strain cdc4, stronger effect = lower value
[19] = locus YFL029C, strain CAK1, stronger effect = lower value
[20] = locus YFR003C, strain YPI1, stronger effect = lower value
[21] = locus YFR019W, strain FAB1, stronger effect = lower value
[22] = locus YFR028C, strain CDC14, stronger effect = lower value
[23] = locus YGR040W, strain KSS1, stronger effect = lower value
[24] = locus YGR052W, strain FMP48, stronger effect = lower value
[25] = locus YGR092W, strain DBF2, stronger effect = lower value
[26] = locus YHR030C, strain SLT2, stronger effect = lower value
[27] = locus YHR079C, strain IRE1, stronger effect = lower value
[28] = locus YHR082C, strain KSP1, stronger effect = lower value
[29] = locus YHR205W, strain SCH9, stronger effect = lower value
[30] = locus YIL147C, strain SLN1, stronger effect = lower value
[31] = locus YJL095W, strain BCK1, stronger effect = lower value
[32] = locus YJL128C, strain PBS2, stronger effect = lower value
[33] = locus YJL157C, strain FAR1, stronger effect = lower value
[34] = locus YJR016C, strain ILV3, stronger effect = lower value
[35] = locus YJR066W, strain TOR1 (second series), stronger effect = lower value
[36] = locus YJR066W, strain TOR1, stronger effect = lower value
[37] = locus YKL048C, strain ELM1, stronger effect = lower value
[38] = locus YKL067W, strain YNK1, stronger effect = lower value
[39] = locus YKL101W, strain HSL1, stronger effect = lower value
[40] = locus YKL193C, strain SDS22, stronger effect = lower value
[41] = locus YKL203C, strain TOR2, stronger effect = lower value
[42] = locus YLR113W, strain HOG1, stronger effect = lower value
[43] = locus YLR133W, strain CKI1, stronger effect = lower value
[44] = locus YLR403W, strain SFP1, stronger effect = lower value
[45] = locus YML070W, strain DAK1, stronger effect = lower value
[46] = locus YMR001C, strain CDC5, stronger effect = lower value
[47] = locus YMR205C, strain PFK2 (second series), stronger effect = lower value
[48] = locus YMR277W, strain FCP1, stronger effect = lower value
[49] = locus YNL006W, strain LST8, stronger effect = lower value
[50] = locus YNL020C, strain ARK1, stronger effect = lower value
[51] = locus YNL161W, strain CBK1, stronger effect = lower value
[52] = locus YNL183C, strain NPR1, stronger effect = lower value
[53] = locus YNL207W, strain RIO2, stronger effect = lower value
[54] = locus YNL222W, strain SSU72, stronger effect = lower value
[55] = locus YNL307C, strain MCK1 (second series), stronger effect = lower value
[56] = locus YOL078W, strain AVO1, stronger effect = lower value
[57] = locus YOL136C, strain PFK27, stronger effect = lower value
[58] = locus YOR061W, strain CKA2, stronger effect = lower value
[59] = locus YOR119C, strain RIO1, stronger effect = lower value
[60] = locus YOR231W, strain MKK1, stronger effect = lower value
[61] = locus YOR329C, strain SCD5, stronger effect = lower value
[62] = locus YPL031C, strain PHO85, stronger effect = lower value
[63] = locus YPL153C, strain RAD53, stronger effect = lower value
[64] = locus YPL204W, strain HRR25, stronger effect = lower value
[65] = locus YPL209C, strain IPL1, stronger effect = lower value
[66] = locus YPL256C, strain CLN2, stronger effect = lower value
[67] = locus YPR025C, strain CCL1, stronger effect = lower value
[68] = locus YPR106W, strain ISR1, stronger effect = lower value
[69] = locus YPR111W, strain DBF20, stronger effect = lower value
[70] = strain NNK1, stronger effect = lower value
[71] = strain TSCII, stronger effect = lower value

Measured: normalized growth

Cc1nnsc1C(=O)Nc1cc(C(F)(F)F)cc(C(F)(F)F)c1
inactive: [1] 0.956 | [2] 0.957 | [3] 0.953 | [4] 0.958 | [5] 0.962 | [6] 0.958 | [7] 0.959 | [8] 0.964 | [9] 0.958 | [10] 0.95 | [11] 0.987 | [12] 0.966 | [13] 0.951 | [14] 0.955 | [15] 0.995 | [16] 1 | [17] 1.01 | [18] 0.948 | [19] 0.958 | [20] 0.955 | [21] 0.987 | [22] 0.964 | [23] 1 | [24] 1.02 | [25] 0.974 | [26] 1 | [27] 0.908 | [28] 1.07 | [29] 0.846 | [30] 0.957 | [31] 0.946 | [32] 0.957 | [33] 1.01 | [34] 0.956 | [35] 0.976 | [36] 1.1 | [37] 0.993 | [38] 0.977 | [39] 0.961 | [40] 0.947 | [41] 1.06 | [42] 0.961 | [43] 0.991 | [44] 0.941 | [45] 0.997 | [46] 0.962 | [47] 0.984 | [48] 0.951 | [49] 0.964 | [50] 0.985 | [51] 0.957 | [52] 1.05 | [53] 0.954 | [54] 0.961 | [55] 0.992 | [56] 0.951 | [57] 0.985 | [58] 0.996 | [59] 1.05 | [60] 1.03 | [61] 0.966 | [62] 1 | [63] 0.989 | [64] 0.99 | [65] 0.961 | [66] 0.864 | [67] 0.967 | [68] 0.948 | [69] 0.943 | [70] 0.925 | [71] 0.954

Cc1cc(NNC(=O)c2ccccc2Cl)nc2c1c(C)nn2C
inactive: [1] 0.994 | [2] 0.989 | [3] 0.979 | [4] 0.979 | [5] 0.983 | [6] 0.987 | [7] 0.978 | [8] 0.994 | [9] 0.978 | [10] 0.978 | [11] 0.951 | [12] 0.99 | [13] 0.993 | [14] 0.976 | [15] 0.978 | [16] 0.938 | [17] 0.96 | [18] 0.98 | [19] 0.993 | [20] 0.987 | [21] 0.95 | [22] 0.973 | [23] 0.958 | [24] 1.01 | [25] 0.974 | [26] 1.07 | [27] 1.08 | [28] 1.05 | [29] 0.953 | [30] 0.984 | [31] 0.968 | [32] 0.966 | [33] 0.972 | [34] 0.988 | [35] 0.926 | [36] 1.08 | [37] 0.964 | [38] 0.958 | [39] 0.941 | [40] 0.985 | [41] 1.06 | [42] 0.93 | [43] 0.951 | [44] 0.968 | [45] 0.956 | [46] 0.992 | [47] 0.97 | [48] 0.986 | [49] 0.982 | [50] 0.973 | [51] 0.98 | [52] 1.03 | [53] 0.985 | [54] 0.989 | [55] 0.973 | [56] 0.978 | [57] 0.905 | [58] 0.94 | [59] 1.04 | [60] 0.978 | [61] 0.989 | [62] 0.97 | [63] 0.987 | [64] 0.945 | [65] 0.993 | [66] 1.05 | [67] 0.993 | [68] 0.999 | [69] 0.993 | [70] 0.998 | [71] 0.98

Cc1cc(C(=O)NNc2ccc(F)cc2F)no1
inactive: [1] 0.972 | [2] 0.967 | [3] 0.971 | [4] 0.969 | [5] 0.964 | [6] 0.972 | [7] 0.977 | [8] 0.959 | [9] 0.973 | [10] 0.984 | [11] 0.938 | [12] 0.963 | [13] 0.952 | [14] 0.963 | [15] 0.95 | [16] 0.822 | [17] 0.957 | [18] 0.974 | [19] 0.956 | [20] 0.974 | [21] 0.899 | [22] 0.961 | [23] 0.93 | [24] 0.995 | [25] 0.861 | [26] 0.923 | [27] 0.948 | [28] 1.01 | [29] 0.962 | [30] 0.971 | [31] 0.955 | [32] 0.965 | [33] 0.931 | [34] 0.974 | [35] 0.879 | [36] 0.998 | [37] 0.95 | [38] 0.953 | [39] 0.955 | [40] 0.976 | [41] 1.01 | [42] 0.932 | [43] 0.93 | [44] 0.934 | [45] 0.912 | [46] 0.969 | [47] 0.972 | [48] 0.975 | [49] 0.988 | [50] 0.953 | [51] 0.963 | [52] 0.979 | [53] 0.962 | [54] 0.959 | [55] 0.908 | [56] 0.967 | [57] 0.937 | [58] 0.822 | [59] 1.01 | [60] 0.921 | [61] 0.967 | [62] 0.939 | [63] 0.923 | [64] 0.925 | [65] 0.96 | [66] 0.934 | [67] 0.968 | [68] 0.962 | [69] 0.963 | [70] 0.979 | [71] 0.964

Cc1cc(Cl)ccc1NNC(=O)c1ccno1
inactive: [1] 0.974 | [2] 0.958 | [3] 0.981 | [4] 0.968 | [5] 0.966 | [6] 0.97 | [7] 0.979 | [8] 0.967 | [9] 0.97 | [10] 0.987 | [11] 0.933 | [12] 0.968 | [13] 0.961 | [14] 0.976 | [15] 0.944 | [16] 0.884 | [17] 0.938 | [18] 0.974 | [19] 0.96 | [20] 0.967 | [21] 0.925 | [22] 0.979 | [23] 0.917 | [24] 0.996 | [25] 0.912 | [26] 0.954 | [27] 1 | [28] 1 | [29] 0.902 | [30] 0.971 | [31] 0.931 | [32] 0.927 | [33] 0.919 | [34] 0.987 | [35] 0.87 | [36] 1.01 | [37] 0.912 | [38] 0.939 | [39] 0.903 | [40] 0.971 | [41] 0.978 | [42] 0.871 | [43] 0.908 | [44] 0.903 | [45] 0.903 | [46] 0.962 | [47] 0.938 | [48] 0.978 | [49] 0.975 | [50] 0.912 | [51] 0.972 | [52] 0.953 | [53] 0.966 | [54] 0.978 | [55] 0.907 | [56] 0.977 | [57] 0.889 | [58] 0.946 | [59] 0.977 | [60] 0.899 | [61] 0.963 | [62] 0.942 | [63] 0.916 | [64] 0.904 | [65] 0.958 | [66] 0.958 | [67] 0.975 | [68] 0.945 | [69] 0.957 | [70] 0.955 | [71] 0.972
